Screening data as filed in PubChem BioAssay.
A selection: hits, their analogues and other compounds. The true share with any hit is near 2.8%.
WRN inhibitor: WRN helicase (human) inhibition; Q14191; WRN helicase unwinding, fluorescent forked duplex, kinetic; Potency, µM (highest dose often 114 µM), inactives show top-dose activity change, negative = inhibition, hits mostly inhibitors; 360,000 compounds, 0.46% hits; note: potency is the fitted concentration of half-maximal effect; % is set by controls: 0 for no effect and ±100 for the full control effect; nearly all actives have a fitted effect of over 55% in size
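Primary qHTS, 1536-well format. 20 nM WRN + compound, 15 min RT; start with 100 nM forked fluorophore/quencher duplex, 2 mM ATP (final); kinetic read ex 525/em 598 nm.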
Pol eta inh: blocks human DNA polymerase eta activity; Q9Y253; recombinant Pol eta, fluorescent DNA replication assay; Potency, µM (series often up to 114 µM), inactives show top-dose activity change, negative = inhibition, most hits filed as inhibitors; 390,000 compounds, 1.2% hits; AID 588591; note: potency is the fitted concentration of half-maximal effect; % is set by controls: 0 for no effect and ±100 for the full control effect
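Pol eta (10 nM) was preincubated with compounds for 15 min at room temperature, after which fluorescent replication substrate (50 nM final) was added to start the reaction. Fluorescence was read kinetically at 0 and 10 min.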
Pol iota inh: inhibitors of human DNA polymerase iota. Q9UNA4. Pol iota fluorescent replication assay, 10 min. Potency, µM (top dose mostly 115 µM), for inactives: at the top dose activity, negative = inhibition, most hits filed as inhibitors. 390,000 compounds, 1% hits; note: potency is the fitted concentration of half-maximal effect
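Fluorescent replication assay read twice, at 0 min and 10 min after adding 50 nM (final) substrate. Enzyme (10 nM) and compounds were first incubated 15 min at room temperature; enzyme-free buffer wells were negative controls.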
POLB inh: blocks human DNA polymerase beta activity; P06746; Pol beta primer extension/strand displacement, fluorescence kinetic; Potency, µM (doses to about 114 µM), for inactives: at the highest dose activity change, negative = inhibition, actives largely listed as inhibitors; 340,000 compounds, 1.3% hits; AID 485314; note: potency is the fitted concentration of half-maximal effect; % is set by controls: 0 for no effect and ±100 for the full control effect
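Homogeneous kinetic assay of primer extension and strand displacement by 10 nM Pol beta, preincubated 15 min at room temperature with compound before 50 nM substrate (final) was added. Read at 0 and 10 min; four-parameter Hill fit.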
PI5P4Ka inh: inhibitors of human PI5P4K alpha. P48426. AID 652105. max response, %. PI5P4Kalpha enzyme, ADP-Glo luminescence, 60 min; active compounds read low. 330,000 compounds, 1.2% hits; active = max response of -50% or lower; inconclusive = between -30% and -50%; inactive = -30% or higher; note: value at the top dose of about 77 µM; % is set by controls: 0 for no effect and ±100 for the full control effect
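Quantitative HTS of the MLSMR library against PI5P4Kalpha with substrate. ATP added last at 5 microM final; room temperature, 60 minutes. Remaining ATP depleted, ADP converted and read as luminescence.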
Pol kappa inh: blocks human DNA polymerase kappa activity | Q9UBT6 | purified Pol kappa, fluorescent DNA synthesis assay, 10 min | Potency, µM (series often up to 107 µM), for inactives: top-dose activity, negative = inhibition, most hits filed as inhibitors | 400,000 compounds, 0.53% hits | AID 588579; note: potency is the fitted concentration of half-maximal effect; % is set by controls: 0 for no effect and ±100 for the full control effect
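Kinetic fluorescence screen: compound preincubated 15 min RT with 10 nM enzyme; 50 nM substrate (final) initiates; reads at 0/10 min.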
The depositor's hits bear a star; [ ] = remark or other dose. Unless noted, calls come from the whole dose curve; as a rule, active = well fitted curve in the direction sought with a large enough effect; inconclusive = small, poorly fitted or top-dose-only effect, or another doubt; inactive = no such curve, though single readings can be large; an effect the other way counts as inactive or inconclusive.

Results for Cc1ccc(Cl)cc1N1CCN(C(=O)c2cc(S(=O)(=O)N3CCCCC3)cn2C)CC1 ?
Pol eta inh: -2.5%; Pol iota inh: inconclusive; POLB inh: 3.3%; Pol kappa inh: -13.5%[60.1 µM]

What do the screens show for `COc1ccc(NC(=O)c2ccc3c(c2)C(=O)N(Cc2ccncc2)C3=O)cc1S(N)(=O)=O`?
WRN inhibitor: inconclusive; Pol eta inh: inconclusive; Pol iota inh: 31.6µM*; PI5P4Ka inh: -2.4; Pol kappa inh: -10.3%

Results for CCOC(=O)c1c(C)[nH]c(C)c1C(=O)COc1ncnc2ccccc12 ?
WRN inhibitor: -34.0%; Pol eta inh: 5.7%; Pol iota inh: 35.6%; POLB inh: -11.3%; PI5P4Ka inh: -54.6*; Pol kappa inh: -1.5%

Results for Cc1ccn2c(=O)nc(SCC(=O)Nc3ccc4c(c3)OCO4)nc2c1 ?
WRN inhibitor: -34.6%; Pol eta inh: inconclusive; Pol iota inh: 35.5µM*; PI5P4Ka inh: inconclusive; Pol kappa inh: -24.5%

What do the screens show for `CCOC(=O)C(=O)NCc1ccc(/C=C2/N=C(C)C(C(=O)OCC)=C2O)o1`?
WRN inhibitor: -23.6%; Pol eta inh: -10.7%; Pol iota inh: inconclusive; POLB inh: inconclusive; PI5P4Ka inh: -15.6; Pol kappa inh: inconclusive

How did CC(C)(C)c1nnc2sc(SC/C(O)=C(\C#N)c3nc4ccccc4[nH]3)nn2c1=O do in these assays?
WRN inhibitor: inconclusive; Pol eta inh: 20µM*; Pol iota inh: -25.6%; POLB inh: -20.9%; PI5P4Ka inh: inconclusive; Pol kappa inh: -16.6%

Results for CSc1nc(NCc2ccco2)c2c3c(sc2n1)CN(C)CC3 ?
POLB inh: 39.8µM*

How did Cn1c(=O)cc(SCC(=O)N2CCN(c3ccc(F)cc3)CC2)c2ccc(Cl)cc21 do in these assays?
Pol eta inh: -3.8%; Pol iota inh: 3.3%; POLB inh: 6.5%; Pol kappa inh: -2.8%

How did Cc1cccc(NC(=O)c2ccc(CN3CC(=O)N4CCCCC4C3=O)cc2)c1C (centres undefined) do in these assays?
Pol eta inh: -10.7%; Pol iota inh: -11.7%; POLB inh: 17.9%; Pol kappa inh: -10.0%

How did CCCCn1c(=O)[nH]c(=O)c2c1nc(Cn1ncc(Cl)c(Cl)c1=O)n2CCC do in these assays?
WRN inhibitor: -23.4%; Pol eta inh: 56.2µM*; Pol iota inh: 25.1µM*; POLB inh: 50.1µM*; PI5P4Ka inh: -51.9*; Pol kappa inh: -8.2%

Results for CCC1=NN2C(=N)/C(=C\c3cccn3-c3ccc(C)cc3C)C(=O)N=C2S1 ?
WRN inhibitor: -17.6%; Pol eta inh: 50.1µM*; Pol iota inh: inconclusive; POLB inh: 39.8µM*; PI5P4Ka inh: -25.4; Pol kappa inh: -25.8%

Results for CCCSc1nc2sc3c(c2c(=O)n1-c1ccc(C)c(Cl)c1)CCN(C(C)=O)C3 ?
Pol eta inh: 79.4µM*; Pol iota inh: inconclusive; POLB inh: inconclusive; Pol kappa inh: 11.0%

How did CCn1c(SCc2nc3sc(C(=O)O)c(C)c3c(=O)[nH]2)nnc1-c1ccc(Cl)cc1 do in these assays?
WRN inhibitor: -18.3%; Pol eta inh: inconclusive; Pol iota inh: 70.5%; POLB inh: inconclusive; PI5P4Ka inh: -55.8*; Pol kappa inh: -22.0%

How did Cc1c(Cc2ccccc2)sc(NC(=O)c2ccco2)c1C(N)=O do in these assays?
WRN inhibitor: -6.7%; Pol eta inh: -11.2%; Pol iota inh: -2.1%; POLB inh: 0.1%; Pol kappa inh: -3.0%

Results for Cc1cn2c(N)c(/C=C3\C=Nc4ccccc43)c(=O)nc2s1 ?
WRN inhibitor: 5.4%; Pol eta inh: -4.2%; Pol iota inh: inconclusive; POLB inh: -3.7%; PI5P4Ka inh: -13.0; Pol kappa inh: -7.0%

Results for COc1ccc(NC(=O)CNC(=O)Cn2c(C)cc3ccccc3c2=O)cc1OC ?
WRN inhibitor: -18.8%; Pol eta inh: -25.3%; Pol iota inh: 37.9%; POLB inh: 31.6µM*; PI5P4Ka inh: 8.2; Pol kappa inh: 5.6%

Results for CCOC(=O)c1c(C)oc2c(F)c(F)c(F)c(F)c2c1=O ?
WRN inhibitor: -17.2%[57.1 µM]; Pol eta inh: inconclusive; Pol iota inh: inconclusive; POLB inh: -22.3%; PI5P4Ka inh: -18.7; Pol kappa inh: 79.4µM*

How did O=C(NCCc1ccc(F)cc1)C(=O)NCC(c1cccs1)S(=O)(=O)c1ccccc1 (centres undefined) do in these assays?
Pol eta inh: -14.5%; Pol iota inh: -20.1%; POLB inh: 1.5%; Pol kappa inh: -0.1%[60.1 µM]

How did CCN1/C(=C/C=C/C=C/c2sc3ccccc3[n+]2CC)Sc2ccccc21 do in these assays?
Pol iota inh: 17.8µM*; POLB inh: 15.8µM*; Pol kappa inh: 31.6µM*

Results for COc1cc(O)c(CCO)c2c1C(=O)C[C@@H](C)O2 ?
WRN inhibitor: -3.5%; Pol eta inh: 0.4%; Pol iota inh: 0.7%; POLB inh: -1.5%; PI5P4Ka inh: 0.7; Pol kappa inh: -6.0%

How did COc1cc(/C=C/C(=O)c2c(O)ccc3c(C)cc(=O)oc23)ccc1O do in these assays?
WRN inhibitor: -24.6%; Pol eta inh: inconclusive; Pol iota inh: 12.6µM*; POLB inh: 21.4%; PI5P4Ka inh: 6.3; Pol kappa inh: -6.4%

What do the screens show for `CCc1nc(-c2cc(S(=O)(=O)N3CCN(c4ccccc4F)CC3)ccc2OC)no1`?
Pol eta inh: -25.8%; Pol iota inh: -1.2%; POLB inh: -0.3%; Pol kappa inh: -7.9%

How did CCOc1ccc(CCNC(=O)c2cn(C)c3ccc(S(=O)(=O)N4CCCCC4)cc3c2=O)cc1OCC do in these assays?
Pol eta inh: -13.0%; Pol iota inh: 79.4µM*; POLB inh: inconclusive; Pol kappa inh: -4.9%

How did CC(=O)Nc1cccc(NC(=O)Cn2cnc3c2c(=O)n(C)c(=O)n3C)c1 do in these assays?
Pol eta inh: 0.1%; Pol iota inh: 2.6%; POLB inh: -19.7%; Pol kappa inh: -5.0%

What do the screens show for `O=C1[C@H](Cc2ccccc2)NC/C=C\C[C@@H](c2ccco2)N1Cc1ccccc1`?
Pol iota inh: 27.1%; Pol kappa inh: -3.5%

What do the screens show for `Cc1c(C(=O)Nc2ccc(Br)cc2F)sc2ncnc(N(C)C3CCCCC3)c12`?
Pol iota inh: 15.0%; POLB inh: 6.5%; Pol kappa inh: -7.7%[60.1 µM]

What do the screens show for `O=C(/C=C/c1ccccc1Cl)NC1CCCCC1`?
WRN inhibitor: -8.0%; Pol eta inh: 8.0%; Pol iota inh: -2.8%; POLB inh: -15.5%; PI5P4Ka inh: -1.6; Pol kappa inh: 2.5%

What do the screens show for `O=C(O)CCN1C(=O)/C(=C\c2cccc(OCC(=O)Nc3ccc(Cl)cc3)c2)SC1=S`?
WRN inhibitor: -32.0%; Pol eta inh: 0.8%; Pol iota inh: inconclusive; POLB inh: 56.2µM*; PI5P4Ka inh: -6.9; Pol kappa inh: inconclusive

Results for Cc1ccc(N2CCn3c2nc2c3c(=O)n(CCCc3ccccc3)c(=O)n2C)cc1 ?
Pol eta inh: -11.0%; Pol iota inh: -10.2%; POLB inh: -8.7%; Pol kappa inh: -9.6%

Results for CC(=O)c1cccc(NC(=O)c2sc3nc4c(cc3c2N)CCCC4)c1 ?
Pol eta inh: 79.4µM*; Pol iota inh: -5.4%; POLB inh: inconclusive; Pol kappa inh: 8.8%
